Measurements from PubChem BioAssay (NCI).
This is part of a sample that, as a whole, favours compounds with a hit. Of some 83,000 tested, about 20% had one in any assay.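 Assay: single dose, 48 h. Readout: percent growth (0 = no net growth; negative = cell death). Active: <10.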 Activity calls are given as the source filed them.

Columns and labels:
Test in all cases: NCI-60 one-dose screen, 48 h (100 = growth as untreated, 0 = no growth, -100 = all killed)
Details in all cases: 10 µM unless noted
NCI-H23 lung = tested on: NCI-H23 lung
NCI-H226 lung = tested on: NCI-H226 lung
NCI-H322M lung = tested on: NCI-H322M lung
HOP-62 NSCLC = tested on: HOP-62 NSCLC
NCI-H460 lung = tested on: NCI-H460 lung
HOP-92 NSCLC = tested on: HOP-92 NSCLC
NCI-H522 lung = tested on: NCI-H522 lung
A549/ATCC NSCLC = tested on: A549/ATCC NSCLC
786-0 renal = tested on: 786-0 renal
COLO 205 colon = tested on: COLO 205 colon

Measured: growth

COc1ccc(N(c2nc(-c3ccc([N+](=O)[O-])cc3)cs2)C(C)C)cc1
inactive: NCI-H23 lung 65% | NCI-H226 lung 76.3% | NCI-H322M lung 83.1% | HOP-62 NSCLC 84.8% | NCI-H460 lung 84.1% | HOP-92 NSCLC 74.3% | NCI-H522 lung 67.8% | A549/ATCC NSCLC 85.3% | 786-0 renal 88.4% | COLO 205 colon 108%

COc1ccc(/C=C2\N=C(Nc3ccccc3)N(NC(=O)c3ccccn3)C2=O)cc1
inactive: NCI-H23 lung 101% | NCI-H226 lung 98.1% | NCI-H322M lung 106% | HOP-62 NSCLC 107% | NCI-H460 lung 99.7% | HOP-92 NSCLC 95.8% | NCI-H522 lung 90% | A549/ATCC NSCLC 99.1% | 786-0 renal 96.4% | COLO 205 colon 115%

O=C(CSc1nccc(Nc2ccc(S(=O)(=O)Nc3ccccn3)cc2)n1)c1ccc(Cl)cc1
inactive: NCI-H23 lung 80.3% | NCI-H226 lung 89% | NCI-H322M lung 104% | HOP-62 NSCLC 83.5% | NCI-H460 lung 104% | HOP-92 NSCLC 92.8% | NCI-H522 lung 75.4% | A549/ATCC NSCLC 105% | 786-0 renal 102% | COLO 205 colon 110%

Cn1cc(-c2noc(C(=O)c3cn(C)c4ncccc34)n2)c2ccccc21
inactive: NCI-H23 lung 92.3% | NCI-H226 lung 89.4% | NCI-H322M lung 95.5% | HOP-62 NSCLC 95% | NCI-H460 lung 99.3% | HOP-92 NSCLC 41.4% | NCI-H522 lung 81.1% | A549/ATCC NSCLC 100% | 786-0 renal 94.5% | COLO 205 colon 99.8%

CC1(C)CC[C@]23CC[C@]4(C)[C@H](CC[C@@H]5[C@@]6(C)C/C(=C/c7cccnc7)C(=O)C(C)(C)[C@@H]6CC[C@]54C)[C@H]2[C@H]1OC3=O
inactive: NCI-H23 lung 46.7% [100 µM] | NCI-H226 lung 24.6% [100 µM] | NCI-H322M lung 65.2% [100 µM] | HOP-62 NSCLC 25.2% [100 µM] | NCI-H460 lung 23.2% [100 µM] | HOP-92 NSCLC 24.8% [100 µM] | NCI-H522 lung 30.5% [100 µM] | A549/ATCC NSCLC 44.8% [100 µM] | 786-0 renal 45.5% [100 µM] | COLO 205 colon 23.1% [100 µM]

CCN(CC)c1ccc(/C=C/C=C2\NC(=O)NC2=O)cc1
inactive: NCI-H23 lung 49.8% | NCI-H226 lung 69% | NCI-H322M lung 63.3% | HOP-62 NSCLC 45.3% | NCI-H460 lung 19.7% | HOP-92 NSCLC 31.1% | A549/ATCC NSCLC 37.2% | COLO 205 colon 33.7%
active: NCI-H522 lung -36% | 786-0 renal 9.14%

CC[C@@](C)(NC(=O)[C@H](C)NC(=O)CCNC(=O)C(C)(C)NC(=O)[C@H](C)NC(=O)[C@@H]1CCCN1C(=O)[C@@](C)(CC)NC(=O)[C@H](Cc1ccccc1)NC(=O)C1CCCN1C(=O)C(C)(C)NC(=O)C1CCCN1C(=O)C(C)(C)NC(C)=O)C(=O)NCCC(=O)N[C@@H](CC(C)C)C(=O)NC(C)(C)C(=O)NCCC(=O)N[C@@H](CC(C)C)C(=O)NC(C)(C)C(=O)NC(C)(C)C(=O)N[C@@H](CC(C)C)C(=O)NCCC(=O)NCO (stereo not given in full)
active: NCI-H23 lung -89.5% | NCI-H226 lung -97% | NCI-H322M lung -87.9% | HOP-62 NSCLC -92% | NCI-H460 lung -78.1% | HOP-92 NSCLC -94.7% | NCI-H522 lung -84.2% | A549/ATCC NSCLC -81.3% | 786-0 renal -94.6% | COLO 205 colon -87.9%

O=C(N/N=C\c1cc(Cl)ccc1O)N/N=C/c1cc(Cl)ccc1O
inactive: NCI-H23 lung 45.7% | NCI-H226 lung 73% | NCI-H322M lung 74.7% | HOP-62 NSCLC 54% | NCI-H460 lung 16.1% | HOP-92 NSCLC 21% | NCI-H522 lung 14% | A549/ATCC NSCLC 26.2% | 786-0 renal 78% | COLO 205 colon 46.3%

NC(=O)c1c(NC(=O)COC(=O)Cc2ccccc2F)sc2c1CCC2
inactive: NCI-H23 lung 99.2% | NCI-H226 lung 94.4% | NCI-H322M lung 126% | HOP-62 NSCLC 115% | NCI-H460 lung 100% | HOP-92 NSCLC 89.3% | NCI-H522 lung 85.5% | A549/ATCC NSCLC 103% | 786-0 renal 97.6% | COLO 205 colon 101%

O=C(CCCSc1nc(-c2ccccc2)cc(-c2ccccc2)n1)NO
inactive: NCI-H322M lung 12.6%
active: NCI-H23 lung -2.58% | NCI-H226 lung -6.97% | HOP-62 NSCLC -8.18% | NCI-H460 lung 6.46% | HOP-92 NSCLC -3.2% | NCI-H522 lung -9.12% | A549/ATCC NSCLC -1.91% | 786-0 renal 7.15% | COLO 205 colon -14%

CC/C=C(\C)C(CCC)(CN=O)C(=O)OCC (stereo not given)
inactive: NCI-H23 lung 99.7% | NCI-H226 lung 109% | NCI-H322M lung 107% | HOP-62 NSCLC 93% | NCI-H460 lung 114% | HOP-92 NSCLC 102% | NCI-H522 lung 92.8% | A549/ATCC NSCLC 85.8% | 786-0 renal 104% | COLO 205 colon 104%

C[C@]12CCc3nc(Nc4ccccc4)sc3C1=CC[C@@H]1[C@@H]2CC[C@]2(C)/C(=N/NC(N)=S)CC[C@@H]12
inactive: NCI-H23 lung 59.7% | NCI-H226 lung 15.6% | NCI-H322M lung 81.9% | HOP-62 NSCLC 68.2% | NCI-H460 lung 70.3% | HOP-92 NSCLC 85.4% | NCI-H522 lung 32.5% | A549/ATCC NSCLC 43.1% | COLO 205 colon 58.1%
active: 786-0 renal -49.8%

Cc1cccc([N+](=O)[O-])c1I
inactive: NCI-H23 lung 105% | NCI-H226 lung 102% | NCI-H322M lung 112% | HOP-62 NSCLC 101% | NCI-H460 lung 111% | HOP-92 NSCLC 87.4% | NCI-H522 lung 93.8% | A549/ATCC NSCLC 102% | 786-0 renal 108% | COLO 205 colon 110%

CC1(C)S[C@@H]2[C@H](NC(=O)[C@H](C(=O)O)c3cccs3)C(=O)N2[C@H]1C(=O)O
inactive: NCI-H23 lung 102% | NCI-H226 lung 105% | NCI-H322M lung 108% | HOP-62 NSCLC 105% | NCI-H460 lung 113% | HOP-92 NSCLC 122% | NCI-H522 lung 75.8% | A549/ATCC NSCLC 102% | 786-0 renal 97.1% | COLO 205 colon 111%

COc1ncc(-c2ccc3nccc(C#CCCCCC(=O)O)c3c2)cc1NS(=O)(=O)c1ccc(F)cc1F
inactive: NCI-H23 lung 44% | NCI-H226 lung 46.4% | NCI-H322M lung 18.3% | HOP-62 NSCLC 29.9% | NCI-H460 lung 12.3% | NCI-H522 lung 43.4% | A549/ATCC NSCLC 14.8% | COLO 205 colon 28.6%
active: HOP-92 NSCLC -21.7% | 786-0 renal 3.82%

O=C1COCCN1c1ccc(Nc2nc(Cl)nc(N3CCOCC3)n2)cc1
inactive: NCI-H23 lung 96.5% | NCI-H226 lung 87.5% | NCI-H322M lung 93.3% | HOP-62 NSCLC 97.9% | NCI-H460 lung 108% | HOP-92 NSCLC 85.8% | NCI-H522 lung 68.2% | A549/ATCC NSCLC 95.8% | 786-0 renal 104% | COLO 205 colon 102%

O=C1/C(=C/c2ccc(OCc3ccccc3)cc2)Oc2cc(OCCN3CCCCC3)ccc21
inactive: NCI-H23 lung 74.5% | NCI-H226 lung 89.6% | NCI-H322M lung 97.9% | HOP-62 NSCLC 95.7% | NCI-H460 lung 70.3% | HOP-92 NSCLC 70.9% | NCI-H522 lung 87.5% | A549/ATCC NSCLC 80.1% | 786-0 renal 69% | COLO 205 colon 105%

N#Cc1ccc(-c2ccc(COc3ccc(CC4SC(=O)NC4=O)cc3)cc2)cc1 (stereo not given)
inactive: NCI-H23 lung 50.7% | NCI-H226 lung 86.5% | NCI-H322M lung 89.7% | HOP-62 NSCLC 67.1% | NCI-H460 lung 69.5% | HOP-92 NSCLC 66.8% | NCI-H522 lung 43.8% | A549/ATCC NSCLC 48.1% | 786-0 renal 83% | COLO 205 colon 103%

C=C(C)[C@@H]1CC[C@]2(C)[C@H](CC=C3[C@@H]4[C@@H](C)[C@H](C)CC[C@]4(C(N)=O)CC[C@]32C)[C@@]1(C)CCC#N
active: NCI-H23 lung 6.47% [100 µM] | NCI-H226 lung -22.2% [100 µM] | NCI-H322M lung 0.378% [100 µM] | HOP-62 NSCLC -1.03% [100 µM] | NCI-H460 lung -38.4% [100 µM] | HOP-92 NSCLC -37.7% [100 µM] | NCI-H522 lung -6.12% [100 µM] | A549/ATCC NSCLC 9.82% [100 µM] | 786-0 renal -36.5% [100 µM] | COLO 205 colon -78.9% [100 µM]

COc1ccc(C(C(=O)O)c2ccc(OC)cc2)cc1
inactive: NCI-H23 lung 113% | NCI-H226 lung 104% | NCI-H322M lung 121% | HOP-62 NSCLC 112% | NCI-H460 lung 117% | HOP-92 NSCLC 106% | NCI-H522 lung 106% | A549/ATCC NSCLC 116% | 786-0 renal 107% | COLO 205 colon 117%

O=C(Nc1cccc(C2=NCCN2)c1)c1cccc(C(=O)Nc2cccc(C3=NCCN3)c2)c1
inactive: NCI-H23 lung 95.4% | NCI-H226 lung 90.5% | NCI-H322M lung 92.4% | HOP-62 NSCLC 97.1% | NCI-H460 lung 102% | HOP-92 NSCLC 101% | NCI-H522 lung 94.1% | A549/ATCC NSCLC 102% | 786-0 renal 103% | COLO 205 colon 99.8%

Oc1ccc(N=Nc2nccs2)c(O)c1
inactive: NCI-H23 lung 81.2% | NCI-H226 lung 89.6% | NCI-H322M lung 74.4% | HOP-62 NSCLC 79% | NCI-H460 lung 31.2% | HOP-92 NSCLC 61.7% | NCI-H522 lung 41.5% | A549/ATCC NSCLC 52.2% | 786-0 renal 36.8% | COLO 205 colon 24.8%

C=C(C)[C@@H]1CC[C@]2(C(N)=O)CC[C@]3(C)[C@H](CC[C@@H]4[C@@]5(C)C/C(=C/c6cccnc6)[C@H](O)C(C)(C)[C@@H]5CC[C@]43C)[C@@H]12
active: NCI-H460 lung 5.04% [100 µM] | NCI-H522 lung 8.63% [100 µM] | COLO 205 colon -36.6% [100 µM]
inactive: NCI-H23 lung 28.1% [100 µM] | NCI-H226 lung 22.8% [100 µM] | NCI-H322M lung 35.6% [100 µM] | HOP-62 NSCLC 27.5% [100 µM] | HOP-92 NSCLC 23.4% [100 µM] | A549/ATCC NSCLC 23.1% [100 µM] | 786-0 renal 22.7% [100 µM]
